Data on nine compounds can be found in PubChem BioAssay (NCI).

Assay [1] can be described thus: NCI Yeast Anticancer Drug Screen. Data for the rad50 strain (AID 155).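 Note: 0% = growth of vehicle-only cultures of the same strain.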 Particulars: S. cerevisiae rad50 strain growth inhibition, active compounds read high. The essentials: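 Inhibition values express reduced yeast growth in compound-treated cultures relative to vehicle-treated controls.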
Assay [2] is described as follows: NCI Yeast Anticancer Drug Screen. Data for the mec2-1 strain (AID 157). Particulars: S. cerevisiae mec2-1 strain, active compounds read high. The essentials: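 Test agents were screened against the mec2-1 yeast strain, with defined DNA repair or cell cycle alteration. Growth was scored as inhibition against vehicle-only controls.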
Assay [3] is described as follows: NCI Yeast Anticancer Drug Screen. Data for the sgs1 mgt1 strain (AID 161).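 Note: 0% = growth of cultures given vehicle only.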 The settings on record: S. cerevisiae sgs1 mgt1 strain, active compounds read high. The essentials:
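Test agents were incubated with a DNA-repair-mutant yeast strain. Growth was then read and compared against vehicle-treated controls.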

Assay [4] can be described thus: NCI Yeast Anticancer Drug Screen. Data for the cln2 rad14 strain (AID 165).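 Note: 0% = growth equal to vehicle treated cultures.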 The settings on record: S. cerevisiae cln2 rad14 strain, active compounds read high. The essentials:
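Growth of compound-exposed yeast (cln2 rad14 genotype) measured and expressed as inhibition relative to vehicle.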

Assay [5] can be described thus: NCI Yeast Anticancer Drug Screen. Data for the bub3 strain (AID 167). Particulars: S. cerevisiae bub3 mutant strain, active compounds read high. The essentials:
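Steps: expose the mutant yeast strain to compound; grow alongside vehicle-treated cultures; measure growth; express inhibition against the vehicle cultures.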

The nature of assay [6]: NCI Yeast Anticancer Drug Screen. Data for the mlh1 rad18 strain (AID 175). Particulars: S. cerevisiae mlh1 rad18 strain growth inhibition, active compounds read high. The essentials: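 In this whole-cell yeast screen, a strain with altered DNA damage repair is challenged with compound, and its growth is measured against matched vehicle-treated controls.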
Setting [7] is: at 5.0 µM (retest, dose inferred, filed as 0.5).
Setting [8] is: at 50.0 µM (retest, dose inferred, filed as 5.0).

The panel holds about 79,000 compounds, 15% with a hit somewhere; the sample as a whole holds those more often. Unmarked numbers belong to inactive results. Active and inactive are the calls of the source. Cut-off read from the data, not from the text of the source: active = growth inhibition above about 70%; inactive = the rest.

Take `O=[N+]([O-])/C(Br)=C\c1ccc([N+](=O)[O-])cc1`: the growth inhibition is 19% in assay [1] (setting [7]); 99% (active) in assay [1] (setting [8]); 99.4% (active) in assay [1] (at 50.0 µM); 4% in assay [2] (setting [7]); 100% (active) in assay [2] (setting [8]); 96.8% (active) in assay [2] (at 50.0 µM). Also, the growth inhibition is 9% in assay [3] (setting [7]); 100% (active) in assay [3] (setting [8]); 99.6% (active) in assay [3] (at 50.0 µM); 17% in assay [4] (setting [7]); 99% (active) in assay [4] (setting [8]); 92% (active) in assay [4] (at 50.0 µM). In addition, the growth inhibition in assay [5] (setting [7]) was 40%; in assay [5] (setting [8]) it was 99% (active); in assay [5] (at 50.0 µM), 94.9% (active); in assay [6] (setting [7]), 54%; in assay [6] (setting [8]), 99% (active); in assay [6] (at 50.0 µM), 99.5% (active).

Consider `O=c1[nH]c2c([N+](=O)[O-])cc(Cl)cc2nc1/C=C(\O)c1cccc2ccccc12`, for which the growth inhibition in assay [1] (setting [7]) is 0%; in assay [1] (setting [8]), 86% (active); in assay [1] (at 50.0 µM) it was 77% (active); in assay [2] (setting [7]), 10%; in assay [2] (setting [8]), 75% (active); in assay [2] (at 50.0 µM), 62.2%. The growth inhibition in assay [3] (setting [7]) is -10%; in assay [3] (setting [8]), 81% (active); in assay [3] (at 50.0 µM) it was 89.5% (active); in assay [4] (setting [7]), -1%; in assay [4] (setting [8]), 87% (active); in assay [4] (at 50.0 µM), 82.4% (active). Besides, the growth inhibition in assay [5] (setting [7]) was -3%; in assay [5] (setting [8]) it was 88% (active); in assay [5] (at 50.0 µM), 71.5% (active); in assay [6] (setting [7]), -7%; in assay [6] (setting [8]) it was 85% (active); in assay [6] (at 50.0 µM), 72.2% (active).

Turning to `Clc1ccc(CN2COc3c(cc(Cl)c4cccnc34)C2)c(Cl)c1`, the growth inhibition in assay [1] (setting [7]) is 6%; in assay [1] (setting [8]) it was 98% (active); in assay [1] (at 50.0 µM), 23.6%; in assay [2] (setting [7]) it was -20%; in assay [2] (setting [8]), 91% (active); in assay [2] (at 50.0 µM), 22.9%. For the same compound, the growth inhibition is -1% in assay [3] (setting [7]); 97% (active) in assay [3] (setting [8]); -6.85% in assay [3] (at 50.0 µM); -9% in assay [4] (setting [7]); 97% (active) in assay [4] (setting [8]); 46.1% in assay [4] (at 50.0 µM). Also, the growth inhibition in assay [5] (setting [7]) is 0%; in assay [5] (setting [8]), 98% (active); in assay [5] (at 50.0 µM), 3%; in assay [6] (setting [7]), 0%; in assay [6] (setting [8]), 95% (active); in assay [6] (at 50.0 µM) it was 1.4%.

As to `COC(=O)c1c(C(N)=O)c(C)n(NC(=O)Nc2ccccc2)c1C`, the growth inhibition in assay [1] (setting [7]) is 25%; in assay [1] (setting [8]), 93% (active); in assay [1] (at 50.0 µM), 96.2% (active); in assay [2] (setting [7]) it was 24%; in assay [2] (setting [8]), 95% (active); in assay [2] (at 50.0 µM), 85.1% (active). Also, the growth inhibition in assay [3] (setting [7]) is 41%; in assay [3] (setting [8]) it was 94% (active); in assay [3] (at 50.0 µM), 95% (active); in assay [4] (setting [7]), 32%; in assay [4] (setting [8]) it was 91% (active); in assay [4] (at 50.0 µM) it was 81.4% (active). The growth inhibition in assay [5] (setting [7]) is 37%; in assay [5] (setting [8]) it was 92% (active); in assay [5] (at 50.0 µM) it was 86.2% (active); in assay [6] (setting [7]) it was 63%; in assay [6] (setting [8]), 95% (active); in assay [6] (at 50.0 µM), 87.8% (active).

On to `CCOc1ccc(Nc2nc(C)c(C(=O)/C=C/c3ccc(Cl)cc3Cl)s2)cc1`, for which the growth inhibition was 25% in assay [1] (setting [7]); 25% in assay [1] (setting [8]); 71.1% (active) in assay [1] (at 50.0 µM); -6% in assay [2] (setting [7]); -6% in assay [2] (setting [8]); 31.9% in assay [2] (at 50.0 µM). The growth inhibition in assay [3] (setting [7]) was 8%; in assay [3] (setting [8]), 8%; in assay [3] (at 50.0 µM), 33%; in assay [4] (setting [7]), 6%; in assay [4] (setting [8]) it was 6%; in assay [4] (at 50.0 µM), 48.4%. Besides, the growth inhibition is 6% in assay [5] (setting [7]); 6% in assay [5] (setting [8]); 55.5% in assay [5] (at 50.0 µM); 20% in assay [6] (setting [7]); 20% in assay [6] (setting [8]); 17.6% in assay [6] (at 50.0 µM).

As to `COc1ccc(/C=N/N=c2\[nH][nH]/c(=N\N=C\c3ccc(OC)c4ccccc34)c3ccccc23)c2ccccc12`, the growth inhibition in assay [1] (setting [7]) is 15%; in assay [1] (setting [8]), 34%; in assay [1] (at 50.0 µM), 57.6%; in assay [2] (setting [7]) it was 0%; in assay [2] (setting [8]) it was 59%; in assay [2] (at 50.0 µM), 47.5%. For the same compound, the growth inhibition was 4% in assay [3] (setting [7]); 76% (active) in assay [3] (setting [8]); 86.9% (active) in assay [3] (at 50.0 µM); -7% in assay [4] (setting [7]); 28% in assay [4] (setting [8]); 37.6% in assay [4] (at 50.0 µM). In addition, the growth inhibition in assay [5] (setting [7]) was 0%; in assay [5] (setting [8]) it was 78% (active); in assay [5] (at 50.0 µM) it was 33.4%; in assay [6] (setting [7]), 12%; in assay [6] (setting [8]), 85% (active); in assay [6] (at 50.0 µM) it was 65%.

On to `C/C=C/CSc1cc(NC(=S)c2ccsc2C)ccc1Cl`, for which the growth inhibition is -6% in assay [1] (setting [7]); 83% (active) in assay [1] (setting [8]); 88.2% (active) in assay [1] (at 50.0 µM); -1% in assay [2] (setting [7]); 82% (active) in assay [2] (setting [8]); 85.8% (active) in assay [2] (at 50.0 µM). Also, the growth inhibition in assay [3] (setting [7]) is 43%; in assay [3] (setting [8]), 88% (active); in assay [3] (at 50.0 µM), 91.2% (active); in assay [4] (setting [7]), -19%; in assay [4] (setting [8]) it was 80% (active); in assay [4] (at 50.0 µM), 84.3% (active). The growth inhibition was -2% in assay [5] (setting [7]); 88% (active) in assay [5] (setting [8]); 88.6% (active) in assay [5] (at 50.0 µM); 6% in assay [6] (setting [7]); 89% (active) in assay [6] (setting [8]); 86.8% (active) in assay [6] (at 50.0 µM).

Regarding `CCCCOS(=O)(=O)c1ccc(C)cc1`, the growth inhibition in assay [1] (setting [7]) was -7%; in assay [1] (setting [8]) it was 15%; in assay [1] (at 50.0 µM), 9.1%; in assay [2] (setting [7]), -4%; in assay [2] (setting [8]), -22%; in assay [2] (at 50.0 µM) it was -82.3%. In addition, the growth inhibition in assay [3] (setting [7]) is -8%; in assay [3] (setting [8]), 7%; in assay [3] (at 50.0 µM), -9.45%; in assay [4] (setting [7]) it was 1%; in assay [4] (setting [8]), -15%; in assay [4] (at 50.0 µM), 25.1%. The growth inhibition in assay [5] (setting [7]) is -16%; in assay [5] (setting [8]), -39%; in assay [5] (at 50.0 µM) it was -23.5%; in assay [6] (setting [7]) it was -6%; in assay [6] (setting [8]) it was -4%; in assay [6] (at 50.0 µM), -3.55%.

In the case of `O=C(NC(c1ccccc1)N1CCOCC1)c1ccccc1` (configuration not stated), the growth inhibition in assay [1] (setting [7]) was 2%; in assay [1] (setting [8]) it was -1%; in assay [1] (at 50.0 µM), 99% (active); in assay [2] (setting [7]) it was -7%; in assay [2] (setting [8]) it was 7%; in assay [2] (at 50.0 µM), 95.6% (active). Moreover, the growth inhibition was 0% in assay [3] (setting [7]); -3% in assay [3] (setting [8]); 96.3% (active) in assay [3] (at 50.0 µM); -2% in assay [4] (setting [7]); 3% in assay [4] (setting [8]); 76.9% (active) in assay [4] (at 50.0 µM). For the same compound, the growth inhibition was -3% in assay [5] (setting [7]); -2% in assay [5] (setting [8]); 83.4% (active) in assay [5] (at 50.0 µM); -9% in assay [6] (setting [7]); -1% in assay [6] (setting [8]); 98.8% (active) in assay [6] (at 50.0 µM).
